From PubChem BioAssay
Where “and” joins values, the source holds several entries; their conditions need not be identical. Equal values may be shown once. Results filed as inconclusive are left out. Calls of active or inactive are those of the source. Unless noted, cut-off not given; nearly all actives show AC50 up to about 26 µM.

Tests used:
[1] = viability loss in pontine glioma line – cell-based, SU-DIPG-XXV, MIPE5.0, CellTiter-Glo, qHTS, dose response (AID 1347065); conditions: CellTiter-Glo ATP luminescence;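 further: cells exposed to compound for 48 hours before ATP readout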
[2] = SU-DIPG-VI glioma cell viability, MIPE4.0 library, CellTiter-Glo luminescence, qHTS (AID 1347066; cut-off not given, nearly all actives have AC50 up to about 30 µM;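 further: cells exposed to compound for 48 hours before readout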); conditions: CellTiter-Glo ATP luminescence
[3] = JHH-DIPG-1 glioma cell viability, MIPE5.0 library, CellTiter-Glo luminescence, qHTS (AID 1347067); conditions: JHH-DIPG-1 glioma viability, CellTiter-Glo ATP luminescence;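 further: cells exposed to compound for 48 hours before readout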
[4] = SU-DIPG-XXV glioma cell viability, MIPE5.0 library, qHTS (AID 1347068; cut-off not given, nearly all actives have IC50 up to about 30 µM)
[5] = sensitizers of A549 cells to miR-34 induction, primary screen, imaging, A549 dox-inducible miR-34, nuclei and caspase counts (AID 1347080;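 active means compounds whose cell count with miR-34 switched on is under 0.7 times the count with it off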); conditions: A549 miR-34 inducible, Hoechst nuclei count, 48 h
[6] = survival rescue of mitochondrial mutant cells in low glucose, primary screen, MELAS cybrids, Rieske KO mouse fibroblasts, CellTiter-Glo (AID 1508586;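 active means mean z-score across replicates of 1.96 or higher in either the MELAS or the Rieske mutant cell line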;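 further: z relative to plate mean and SD of compound and empty wells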)
[7] = target: NAD(+) hydrolase SARM1 (Homo sapiens) (UniProt Q6SZW1); assay: SARM1 TIR NADase inhibitors, cell lysate, NAD-Glo luminescence (AID 1508614;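 active means compound whose remaining NAD level is above about 45 nM, limit read from the data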); conditions: SAM-TIR HEK293T lysate NADase, at 1 µM, stronger effect = higher value
Sequence of NAD(+) hydrolase SARM1 (Homo sapiens) (Q6SZW1 whole entry, looked up, the tested form may be a part): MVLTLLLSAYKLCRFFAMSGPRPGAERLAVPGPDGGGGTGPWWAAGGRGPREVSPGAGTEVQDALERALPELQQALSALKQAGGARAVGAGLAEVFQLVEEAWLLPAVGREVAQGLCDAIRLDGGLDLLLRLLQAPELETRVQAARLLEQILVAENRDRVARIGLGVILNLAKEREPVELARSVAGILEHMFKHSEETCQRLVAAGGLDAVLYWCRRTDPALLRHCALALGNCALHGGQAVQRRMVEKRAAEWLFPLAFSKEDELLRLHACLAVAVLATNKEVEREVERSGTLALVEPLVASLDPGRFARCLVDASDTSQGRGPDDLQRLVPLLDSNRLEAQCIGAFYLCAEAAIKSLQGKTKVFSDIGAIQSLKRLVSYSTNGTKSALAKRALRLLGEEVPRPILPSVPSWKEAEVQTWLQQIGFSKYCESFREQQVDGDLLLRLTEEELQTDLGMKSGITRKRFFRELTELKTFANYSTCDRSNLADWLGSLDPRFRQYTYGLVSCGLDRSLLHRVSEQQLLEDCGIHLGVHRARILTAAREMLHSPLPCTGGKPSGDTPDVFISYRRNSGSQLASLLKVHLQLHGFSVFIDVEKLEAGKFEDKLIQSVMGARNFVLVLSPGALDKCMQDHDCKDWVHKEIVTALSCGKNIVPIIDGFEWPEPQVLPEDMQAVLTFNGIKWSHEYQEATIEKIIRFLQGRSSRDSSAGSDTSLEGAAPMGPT

[8] = target: Mitogen-activated protein kinase 7 (Homo sapiens) (UniProt Q13164); assay: ERK5 transactivation activators in reporter cells, primary screen, cell-based, HTS (AID 1508626;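 active means luciferase signal above three times the same-plate solvent-only control wells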;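 further: luciferase driven by Gal4-ERK5 fusion binding five Gal4 sites before minimal TATA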); conditions: HeLa Gal4-ERK5 transactivation, 18 h, at 5 µM, stronger effect = higher value
Sequence of Mitogen-activated protein kinase 7 (Homo sapiens) (Q13164 whole entry, looked up, the tested form may be a part): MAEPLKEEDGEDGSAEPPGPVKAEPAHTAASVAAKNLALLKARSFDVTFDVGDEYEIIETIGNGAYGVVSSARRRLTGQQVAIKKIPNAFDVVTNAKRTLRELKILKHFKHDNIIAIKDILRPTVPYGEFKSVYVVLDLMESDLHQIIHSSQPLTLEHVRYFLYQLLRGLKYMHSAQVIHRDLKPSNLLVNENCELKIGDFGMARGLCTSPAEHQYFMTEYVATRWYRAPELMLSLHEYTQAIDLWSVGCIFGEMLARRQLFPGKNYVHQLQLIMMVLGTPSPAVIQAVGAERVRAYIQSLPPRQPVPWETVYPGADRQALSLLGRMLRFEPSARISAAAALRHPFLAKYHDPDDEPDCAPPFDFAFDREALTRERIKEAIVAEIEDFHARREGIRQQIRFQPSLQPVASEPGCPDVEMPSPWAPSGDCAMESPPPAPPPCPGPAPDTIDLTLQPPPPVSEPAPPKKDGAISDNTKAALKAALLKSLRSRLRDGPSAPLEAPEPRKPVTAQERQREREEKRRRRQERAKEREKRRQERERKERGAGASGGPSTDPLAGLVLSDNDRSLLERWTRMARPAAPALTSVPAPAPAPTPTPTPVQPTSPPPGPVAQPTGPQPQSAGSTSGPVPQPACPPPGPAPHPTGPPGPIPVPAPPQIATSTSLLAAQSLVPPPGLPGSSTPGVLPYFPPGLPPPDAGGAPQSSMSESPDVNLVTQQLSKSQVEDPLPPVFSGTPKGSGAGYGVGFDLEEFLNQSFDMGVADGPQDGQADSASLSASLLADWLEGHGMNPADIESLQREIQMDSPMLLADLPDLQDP

[9] = viability rescue of complex I mutant cybrids, primary screen, cell-based, galactose medium, ATP luminescence (AID 1645843;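 active means z-score of at least 1.8 in each of two replicates, scored against plate mean and spread of sample wells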;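 further: positive z means more ATP and so rescue of galactose-driven cybrid death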); conditions: complex I mutant cybrid cells, 72 h, stronger effect = higher value
[10] = phospholipid biosynthesis inhibitors in animal cells, primary screen, cell-based, LOPAC library, screen 4 (AID 1347384; call rule not given here); conditions: phospholipid biosynthesis inhibition screen, at 10 µM
[11] = stronger effect = lower value, cell number ratio, induced over uninduced
[12] = measured here: relative caspase fold change +Dox/-Dox
[13] = measured here: total cells with miR-34 induction, stronger effect = lower value
[14] = measured here: total cells without miR-34 induction
[15] = MELAS cybrid survival, CellTiter-Glo 48 h, stronger effect = higher value
[16] = Rieske KO mouse fibroblast survival, CellTiter-Glo 72 h

Row | SMILES | outcome [1] | outcome [2] | outcome [3] | outcome [4] | fold change [5, 11] | fold change [5, 12] | cell count [5, 13] | cell count [5, 14] | z-score [6, 15] | z-score [6, 16] | remaining NAD [7] | luciferase signal [8] | z-score [9] | outcome [10]
1 | CC1(C)O[C@@H]2C[C@H]3[C@@H]4C[C@H](F)C5=CC(=O)C=C[C@]5(C)[C@@]4(F)[C@@H](O)C[C@]3(C)[C@]2(C(=O)CO)O1 | inactive | inactive | inactive | inactive | 0.962 (inactive) and 0.858 (inactive) | 2.42 and 1.12 | 7620 and 6920 | 7920 and 8070 | 0.713 (inactive) and 0.472 (inactive) | 0.469 and 1.67 | 10 nM (inactive) | 124 AU (inactive) | -0.48 (inactive) and 0.45 (inactive) | 
2 | C[C@@H]1CN(c2c(F)c(N)c3c(=O)c(C(=O)O)cn(C4CC4)c3c2F)C[C@H](C)N1 | inactive | inactive | inactive | inactive | 0.881 (inactive) | 1.37 | 9500 | 10800 | -0.149 (inactive) and 0.182 (inactive) | -0.511 and -0.3 | 10 nM (inactive) |  | 0.565 (inactive) | 
3 | NC(=O)c1ncn([C@@H]2O[C@H](CO)[C@@H](O)[C@H]2O)c1O | inactive | inactive | inactive | inactive | 1.09 (inactive) | 1.07 | 10800 | 9890 |  |  |  |  | 0.59 (inactive) | inactive
4 | Cc1cnc(C(=O)O)c[n+]1[O-] | inactive | inactive | inactive | inactive | 0.836 (inactive) and 0.829 (inactive) | 0.776 and 1.63 | 6980 and 9220 | 8340 and 11100 | 0.0931 (inactive) and 0.196 (inactive) and -0.0621 (inactive) | -1.45 and -0.0767 and -0.000299 | 10 nM (inactive) |  | 0.95 (inactive) | 
